Bioassay records (PubChem BioAssay)
M1 PAM parental – nonselective activator or artifact in parental CHO-K1 calcium assay. 360,000 tested, 0.02% active. ATP EC20, Fluo-8 calcium fluorescence; 0% at ATP EC20, 100% at ATP max. AID 602247. activation, % at 3 µM;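 active means activation above the run cutoff, the mean activation of all test compounds plus 3 SD, cut at about 40% in these data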;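 further: peak over basal fluorescence ratio in a 140 s read after ATP addition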
CHRM1 PAM – positive allosteric modulators of human M1 muscarinic receptor. P11229. AID 588819. CHO-K1 hM1, Fluo-8 calcium fluorescence, ACh EC20; 0% = ACh EC20, 100% = maximal ACh. 360,000 tested, 0.088% active. activation, % at 3 µM; in the data active means activation above about 19%, passing the limit was not always enough
Target sequence (P11229 whole entry, looked up): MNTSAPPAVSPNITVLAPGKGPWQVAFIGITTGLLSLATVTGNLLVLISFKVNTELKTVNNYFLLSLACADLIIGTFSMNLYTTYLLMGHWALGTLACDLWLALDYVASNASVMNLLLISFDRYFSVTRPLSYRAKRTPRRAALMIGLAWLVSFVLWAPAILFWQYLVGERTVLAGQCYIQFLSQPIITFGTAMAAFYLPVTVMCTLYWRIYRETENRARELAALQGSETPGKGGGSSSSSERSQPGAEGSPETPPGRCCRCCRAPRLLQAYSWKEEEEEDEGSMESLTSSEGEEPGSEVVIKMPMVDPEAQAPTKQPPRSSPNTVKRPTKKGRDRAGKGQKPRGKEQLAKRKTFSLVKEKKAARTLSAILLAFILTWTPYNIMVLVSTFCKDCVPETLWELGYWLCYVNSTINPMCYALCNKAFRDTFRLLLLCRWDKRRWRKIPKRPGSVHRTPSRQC
CHRM1 agonist – agonists of human M1 muscarinic receptor. P11229. AID 588814. CHO-K1 hM1, Fluo-8 calcium fluorescence, agonist mode; 0% DMSO, 100% acetylcholine EC100. activation, % at 3 µM. 360,000 tested, 0.33% active;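 active means activation above the run's mean compound activation plus 3 SD, cut at about 16% in these data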;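 further: peak over basal fluorescence ratio within a 140 s kinetic read after compound addition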
CHO-K1 Ca antag – M1 antagonist counterscreen hit in parental CHO-K1 cells | ATP-induced calcium, Fluo-8 fluorescence | inhibition, % at 3 µM | 360,000 tested, 0.6% active | AID 602250;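 active means inhibition above a per-plate cutoff, the plate's mean sample inhibition plus 3 SD, cut at about 24% in these data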;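 further: 0% = DMSO plus EC80 ATP and 100% = DMSO alone without ATP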
CHO-K1 Ca ag – nonselective activator or artifact in parental CHO-K1 cells. Fluo-8 calcium fluorescence; scaled to maximal ATP response, vehicle zero. AID 602248. 360,000 tested, 0.48% active. activation, % at 3 µM; in the data active means activation above about 15%;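 further: untransfected CHO-K1 host cells lacking M1 receptor as counterscreen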
CHRM1 antagonist – human CHRM1 antagonism; P11229; CHO-K1 hM1, Fluo-8 calcium fluorescence, ACh EC80 antagonist; inhibition, % at 3 µM; 360,000 tested, 1.3% active;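 active means percent inhibition above its own plate's cutoff, namely the mean of that plate's compound wells plus 3 SD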;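 further: peak over basal fluorescence ratio during 140 s after agonist addition; 0% = ACh EC80 plus DMSO and 100% = DMSO alone without agonist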
* marks the source's active call; other numbers are inactive results; . = no result shown. A selection: hits, their analogues and other compounds. The true share with any hit is near 2.3%.

SMILES	M1 PAM parental	CHRM1 PAM	CHRM1 agonist	CHO-K1 Ca antag	CHO-K1 Ca ag	CHRM1 antagonist
CCOc1ccc2[nH]c3c(N4CCc5ccccc5C4)ncnc3c2c1	7	21	0	-5	2	-12
O=C(Nc1cccc(F)c1)c1c(F)c(F)c(F)c(F)c1F	-6	-10	-1	24*	6	16
O=C(OCC#CCSc1nnc(-c2ccncc2)o1)c1cccs1	18	5	-8	-6	17*	1
Cc1ccc(C(=O)N2CCN=C2SCc2ccc([N+](=O)[O-])cc2)cc1C	-12	-22	-8	4	0	36*
CC1(C)CCN2CCC(C)(C)c3c(O)ccc1c32	3	-10	23*	26*	34*	25
CN(C)c1ccc2c(=O)cc[nH]c2c1	6	6	8	-1	0	-4
CN1CCN(C2Cc3ccccc3Sc3ccc(Cl)cc32)CC1 (centres undefined)	-4	-22	-3	20	7	74
COc1ccc(N(CC(=O)N2CCOCC2)S(C)(=O)=O)cc1	-4	19	0	9	0	-28
CN(C)[C@@H]1CCC[C@@H]1OC(=O)C(c1ccccc1)c1ccccc1	20	-25	-8	-8	2	31*
Clc1cccc(COn2c(-c3ccc(Cl)cc3Cl)nc3ncccc32)c1	23	-8	-5	-5	1	2
CCN(CC)C(=O)c1cccc(-c2csc(C(C)(O)c3ccc(OC)cc3)n2)c1 (centres undefined)	-12	-28	6	14	11	46*
CC(=O)Nc1c(Nc2ccccc2)c2ccccc2oc1=O	6	12	-7	18	15*	-4
Cc1cccc(C)c1-c1ccc(CN2C(CC(C)C)C(=O)N(Cc3cn(CCO)nn3)CCS2(=O)=O)cc1 (centres undefined)	4	-9	-3	15	7	29*
Cc1sc2ncnc(NCC(O)c3ccccc3)c2c1C (centres undefined)	7	-11	-1	14	17*	16
CC1(C)C2CC=C(/C=N/NC(=S)Nc3cccnc3)C1C2 (centres undefined)	15	0	-5	14	16*	1
CN(C)S(=O)(=O)c1cccc(NC(=O)COC(=O)CNC(=O)c2ccccc2F)c1	15	8	-2	-16	1	-7
O=C(Nc1ccccc1)Nc1ccc(-n2ccc(C(F)(F)F)n2)cc1	-19	-24	4	26*	17*	68*
CCOC(=O)c1[nH]c2ccccc2c1CCCN1C(=O)c2ccccc2C1=O	19	-18	-2	-10	1	89*
FC(F)(F)c1cc(Cl)c2nc(-c3ccc(Cl)cc3)c(Cc3ccsc3)n2c1	-9	.	.	31*	0	.
COc1c(O)cc2c(c1O)[C@@H]1OC(CO)C(O)C(O)[C@H]1OC2=O (some centres undefined)	20	-2	7	-4	0	-25
CC(=O)N1CCc2cc(Br)cc(S(=O)(=O)N3CCN(C(=O)c4ccco4)CC3)c21	-7	-10	-2	24*	1	18
Cc1ccc(C(=O)NCC(=O)N(C)CC(=O)Nc2ccccc2Br)s1	-15	6	0	8	0	3
Cc1ccccc1OCC(=O)NCCCNC(=O)c1cccnc1	17	-1	-2	-14	1	6
CSc1ccc(CN2CCC(Oc3cccc(C(=O)N4CCCC4)c3)CC2)cc1	-1	-23	-6	2	2	75*
O=C(O)c1cc2c(cc1NC(=O)C1CCCC1)OCCO2	5	2	0	-6	0	2
SMILES	M1 PAM parental	CHRM1 PAM	CHRM1 agonist	CHO-K1 Ca antag	CHO-K1 Ca ag	CHRM1 antagonist
CCc1nc2ccc(C(=O)Nc3cccc(OC)c3)cn2c1N(C)CCCc1ccccc1	9	-3	-9	6	0	-3
CCOC(=O)N1CCC(NC(=O)c2ccc(Cl)cc2)CC1	2	5	-1	-1	0	-4
CCN1C(=O)/C(=C/c2ccc(OCc3ccc(C(=O)O)cc3)c(Cl)c2)NC1=S	6	-5	13	29*	16*	16
Cc1cc2nnc(SC(C)C)n2c2ccccc12	-1	-10	-2	-3	0	33*
CCc1cc(C(=O)NC2CCCN(Cc3ccccc3F)C2)n(C)n1 (centres undefined)	12	-3	1	15	12	5
N#Cc1cn(CCOC(=O)c2cccc(C(F)(F)F)c2)c(=O)[nH]c1=O	-13	-11	-3	37*	1	10
COc1ccc(Cn2c(-c3ccc(Br)cc3)c[n+]3ccccc23)cc1	25	-29	-11	-12	0	42*
CC(C)Cc1nnc(NC(=O)C2CCCN(C(=O)c3ccc(Cl)cc3)C2)s1 (centres undefined)	14	9	-3	-1	0	-4
Nc1ccc2ccc(O)cc2c1	-3	6	-1	2	0	-10
CC(C)C(=O)Nc1c2c(nn1-c1ccc(F)cc1)CSC2	-3	4	0	-1	0	10
COc1ccccc1NC(=O)CCC(=O)OCC(=O)c1ccc(C)c([N+](=O)[O-])c1	-3	3	-3	-3	0	-4
Cc1c(Cl)cccc1NC(=O)CCN1CCCCC1	8	-1	-5	1	0	4
FC(F)(F)c1cccc(-c2nc3nc(Cl)c(Cl)nc3[nH]2)c1	-17	-11	5	6	18*	33
O=C1N/C(=N\S(=O)(=O)Cc2ccccc2)S/C1=C/c1cc([N+](=O)[O-])ccc1O	-12	-9	29*	41*	37*	37*
CC1(Oc2ccccc2)CCN(Cc2csc3ccccc23)C1 (centres undefined)	4	-5	-6	-3	0	1
COc1cc(/C=C2\C(=O)N(c3cccc(C(=O)O)c3)N=C2C)ccc1OCc1ccccc1	-10	3	-3	-1	0	-8
CN1CCC(=NNc2ncnc3sc4c(c23)CCCC4)CC1	-6	-3	-8	27*	0	13
COc1cc(C(=O)Nc2cccc(-n3cnnn3)c2)cc(OC)c1OC	15	1	0	-13	4	-2
Cc1ccc(NC(=O)c2ccccc2NS(=O)(=O)c2ccc(F)cc2)cc1S(=O)(=O)N1CCCCC1	-4	-6	1	26*	12	13
O=C(NNC(=O)c1ccc(-n2cncn2)c([N+](=O)[O-])c1)c1ccc(Cl)cc1	-21	14	2	19	0	-9
